Test results reported in ChEMBL document CHEMBL3988442, “University of Dundee, Small-Polar-MMV Screening Library” (2021).
Among all 85,000 compounds or so, about 440 (0.52%) showed an effect of 50% or more. The sample holds strong results, similar compounds and a random draw of the others, so the mix is not that of the screen.

Experiment: In vitro enzyme assay to detect hydrolysis of chlorophenol red-beta-D-[…] directly proportional to the number of Toxoplasma stably expressing beta-galactosidase
Format: functional, organism-based, Toxoplasma gondii
Set-up: scale not given: in the data most compounds retested in dose-response had high values

Compound | Percent Effect (50 µM) [%] | Percent Effect (10 µM) [%]
Clc1ccccc1C1(c2ccnc(-c3ncccn3)n2)CCNCC1 |  | 5.922
c1nc(CCNc2nc(C3CC3)nc3c2CCNCC3)c[nH]1 |  | 13.19
O=S(=O)(NCC1(O)CCOc2ccccc21)c1ccc(Cl)s1 (stereo not given) |  | 4.661
Cc1cc(NC(=O)C(C)N(C)Cc2cc(C)on2)on1 (stereo not given) | 5.589 | 
Cc1cc(C(=O)O)cc(S(=O)(=O)Nc2ccc3c(c2)OCCO3)c1C |  | -2.504
COCCc1noc(C2CCN(CC(N)=O)CC2)n1 | 1.681 | 
CN1C(=O)c2cccn2CC1CNC(=O)c1ccco1 (stereo not given) | 46.69 | 
CCOc1ccc(CN2C(=O)CC(C)(C)C2=O)nc1 |  | 15.64
Cc1ccc(CN2CCOC(CCO)C2)c(F)c1 (stereo not given) | 1.605 | 
O=C(CN1CCN(C(=O)c2sccc2C2CC2)CC1)NC1CC1 |  | 2.485
COc1ccc(F)c(-c2cc(NCCO)nc(N)n2)c1 |  | 0.663
CC1(c2ccncc2)NC(=O)c2ccccc2N1 (stereo not given) | 11.28 | 
Cc1cc(F)cc(NC(=O)NC[C@@H]2CCCN2)c1 | 21.68 | 
COc1cccc(NC(=O)C(C)Sc2nnnn2C)c1 (stereo not given) | -3.512 | 
CC(C(N)=O)N(C)CCCOc1ccccc1 (stereo not given) | 9.989 | 
CN1CCC(CNC(=O)CCc2cccs2)C1 (stereo not given) | -16.97 | 
N#CC[C@@H](N)c1ccccc1 | -6.546 | 
CCC(=O)c1cccc(OC)n1 | 98.31 | 
COc1cccc(NC(=O)CN2CCCNCC2)c1 | -7.679 | 
O=C(CN1CCCC1c1noc(C2CC2)n1)NCCc1ccsc1 (stereo not given) |  | 19.94
Cc1ccc(F)cc1C(=O)NC1CCCNC1 (stereo not given) | 83.09 | 
COC(=O)CNc1ccc2ccn(C)c(=O)c2c1 | -16.28 | 
CC(C(N)=O)N1CCN(C(=O)c2ccc(Br)cc2)CC1 (stereo not given) | 3.88 | 
Cc1nc(N2CCN(C(=O)c3ccncc3)CC2)c2c(n1)c(C)nn2C |  | 77.24

Compound | Percent Effect (50 µM) [%] | Percent Effect (10 µM) [%]
CCC(C)(CC)NC(=O)Nc1cnn(CCOC)c1 | -4.406 | 
Cc1cc(NCCCOC(C)C)c2nncn2n1 |  | 73.87
Cn1nccc1C(=O)Nc1cnn(CC(F)(F)F)c1 | -29.38 | 
O=C(CC1C=CCC1)NCc1ccccn1 (stereo not given) | -4.879 | 
CC(C)(C)CCOc1cnccc1CN | 14.78 | 
CCC(=O)N1CCN(c2ncnc3cc4c(cc23)OCCO4)CC1 |  | 75.76
CC(=O)c1ccc(OCC(O)Cn2ccnc2)cc1 (stereo not given) | 57.01 | 
NCCOc1cccc(C(F)(F)F)n1 | -9.845 | 
CC(C)NC(=O)NCCn1cnc(C2CCCC2)cc1=O |  | 7.593
COc1csc(-c2cc(N)[nH]n2)c1 | 7.911 | 
N#Cc1ccc(S(=O)(=O)N2CCCO2)c(Cl)c1 | 6.897 | 
O=C(CC1CCCC1)NCCc1noc(CO)n1 | 66.39 | 
Cc1cc(CN)nc(N(C)C)n1 | 87.02 | 
Cc1cc(F)cc(C(=O)N(C)C(C)CN)c1 (stereo not given) | -5.582 | 
CC(NC(=O)c1ccncc1F)C(C)(C)CN(C)C (stereo not given) | -0.7264 | 
CCc1nnc(Nc2cc(C)nc(C3CCN(c4ccncn4)C3)n2)s1 (stereo not given) |  | 84.37
Cn1cc(CC(=O)Nc2ccc(I)cn2)cn1 | -1.266 | 
COC[C@@H]1CCC[C@]12CN(Cc1ccco1)CCO2.O=C(O)C(F)(F)F |  | -8.533
CSCC(=O)N1CCN(Cc2nccn2C)CC1 | 0.586 | 
CCn1nc(C)c2nnn(CC(=O)Nc3cccc(F)c3)c(=O)c21 |  | -2.626
NC(=O)C1CN(c2ccc3cccc(Br)c3n2)CCO1 (stereo not given) | -8.237 | 
Cn1ccc2ccc(NS(=O)(=O)C3CC3)cc2c1=O | 65.83 | 
Cc1cccc(OCc2ccc(C(=O)N3N=CCC3(O)C(F)(F)F)o2)c1 (stereo not given) |  | 93.63
Cc1n[nH]cc1CNCCNc1ncc(Cl)cc1Cl | 5.335 | 

Compound | Percent Effect (50 µM) [%] | Percent Effect (10 µM) [%]
CC(=O)NCCCNCc1ccc(Cl)c2cccnc12 |  | -6.901
CSc1ccc(CNC(=O)C(C)O)cc1 (stereo not given) | -1.798 | 
CCn1nc(C)c2nc(C(C)C)nc(NCC(C)O)c21 (stereo not given) |  | 75.76
COc1cccc(-c2cccc(N3CCC(N[C@@H]4CCOC4)CC3)c2)c1 |  | 25.91
CCNC(=O)CNc1noc(C(C)(C)C)n1 | -18.17 | 
COCC(C)NC(=O)CCn1cnc2sccc2c1=O (stereo not given) | -6.543 | 
NC(=O)C(NC(=O)C1CC=CC1)c1ccc(F)cc1 (stereo not given) | -2.351 | 
CCNc1ncc2c(n1)CN(c1ccc(OC(F)(F)F)cc1)C2=O |  | 64.71
Nc1cc(-c2cccnc2)on1 | -0.8399 | 
Fc1ccc(CN2CCn3cc(Cn4cccn4)nc3C2)cc1.O=C(O)C(F)(F)F |  | 6.807
CO[C@H]1[C@@H]2CC[C@H]1CN(c1nc(C)nc3ccsc13)C2 |  | 70.73
Cc1nnc(CNC(=O)Nc2ccc(F)cc2)o1 | -6.078 | 
COCC(O)CN(C)CCn1cc(Br)cn1 (stereo not given) | 16.66 | 
N#CCc1ccc(CO)cc1 | -0.5268 | 
CCN1CCC(CNC(=O)c2nc(C)c[nH]2)CC1 | -1.833 | 
CCc1cc(=O)[nH]c(-c2ccc(NCCC(C)O)nc2)n1 (stereo not given) |  | 3.239
Oc1cc(CCC2CCCCN2)cc(-c2ccncc2)c1 (stereo not given) |  | -0.7663
COCC(C)(O)C(F)(F)F (stereo not given) | 7.186 | 
CNc1ncc2c(n1)CN(CCc1ccc(Cl)cc1)C2=O |  | -35.33
CN(C)C1CCN(C(=O)CN(C)S(C)(=O)=O)CC1 | -9.436 | 
O=C(CN1CCCC(c2ccn[nH]2)C1)Nc1nc2c(s1)CCCC2 (stereo not given) |  | 31.73
N#Cc1ccc(CN2CCNC(=O)C2c2cccs2)cc1 (stereo not given) |  | 7.265
CN1N=C(C(=O)NCCn2cccc2)CCC1=O | 4.885 | 
CC(CSc1n[nH]c(-c2ccccn2)n1)CS(C)(=O)=O (stereo not given) | 14.41 | 

Compound | Percent Effect (50 µM) [%] | Percent Effect (10 µM) [%]
N#Cc1ccc(C2NC(=O)c3cccnc3N2)cc1 (stereo not given) | 98.73 | 
Cc1nn(C)c2c(=O)n(C)c(NCC3CCCO3)nc12 (stereo not given) |  | 10.39
CN(CCN1CCCC1=O)C(=O)c1ncccc1Br | -6.361 | 
CCN1CCCC1CNS(=O)(=O)CCCC#N (stereo not given) | -20.61 | 
COCCNc1nc(-c2ccc(S(N)(=O)=O)cc2)cs1 | 33.23 | 
CCN(CCO)Cc1ccc(Br)c2cccnc12 |  | 72.7
O=C1CCOc2cc(O)c(F)cc21 | -11.53 | 
Cn1cc([C@@H]2OCCC[C@H]2CN)cn1 | 1.285 | 
COc1ccc(NC(=O)Cn2nc(C)c(C)cc2=O)cc1 |  | -1.054
C[C@@H]1CN(C2CCN(c3ccccc3F)CC2)CC[C@]1(C)O |  | 72.85
CNC1CCN(Cc2ncc(C)c(OC)c2C)CC1 | 36.04 | 
CCc1ccc(CN(CCO)Cc2nccn2C)nc1 | 67.1 | 
Cc1ccc(S(=O)(=O)N2CCNC(=O)C2)cc1C(N)=O | 3.593 | 
CCn1nc(C)c2nc(C(C)C)nc(NCC(C)C)c21 |  | 49.36
Cc1cc(C)nc(NC(=O)C(C)C)n1 | 3.231 | 
CN(CC(=O)Nc1ccsc1)C1CCS(=O)(=O)C1 (stereo not given) | -6.022 | 
O=C(NCc1nccs1)c1csc(NC2CC2)n1 | 6.462 | 
O=C(CN1CCNCC1)NCCSc1ccc(Cl)cc1 | 4.461 | 
CNS(=O)(=O)c1ncccc1N | -16.66 | 
Cc1cc(C)n(CCC(=O)NCc2ccccn2)n1 | -3.878 | 
CCS(=O)(=O)c1cccc(CN)c1 | 21.69 | 
COC(=O)c1cnc(OC)cn1 | 10.7 | 
Cn1nnnc1SCCNC(=O)c1cccc2ccnn12 |  | -7.372
c1cnc(-c2nn3c(CN4CCOCC4)nnc3s2)cn1 |  | 68.89

Compound | Percent Effect (50 µM) [%] | Percent Effect (10 µM) [%]
CCn1c(Nc2ccccc2OC)nc2c(C)nn(C)c2c1=O |  | -60.37
O=C(NCC1(O)CCNC1)c1ccc(F)c(O)c1 (stereo not given) | -8.112 | 
O=c1cc(-c2cc(O)cc(CCC3CCCCN3)c2)cc[nH]1 (stereo not given) |  | 0.1729
CC(C)CC(C)(N)CO (stereo not given) | -4.909 | 
CCC(=O)NC1CCN(C(=O)c2ccco2)CC1 | -8.488 | 
Cc1cccc(C(=O)Nc2cccc(O)c2)n1 | 0.8696 | 
CN1CCN(Cc2nccn2C)[C@H]2CS(=O)(=O)C[C@H]21 | 0.771 | 
NCC(O)c1ccc(-c2ccccc2)cc1 (stereo not given) | 100.3 | 
CCN(CCCOC)CC(=O)Nc1cccc(OC)c1 | -2.356 | 
Cc1nc([C@H]2CCCN2)cs1 | 52.58 | 
O=C(NCCC1=CCCCC1)c1cc(-c2ccc(O)cc2)n[nH]1 |  | 74.79
N[C@H]1CN(CC(=O)N2CCCCC2)C[C@@H]1C1CC1 | 3.394 | 
COc1ncccc1CNC(=O)NC1CCS(=O)(=O)C1 (stereo not given) | -1.32 | 
CN(C)S(=O)(=O)N1CC(=O)NCC1(C)C | 14.19 | 
CCc1nsc(N2CC(CO)C2)n1 | 7.559 | 
CC(=O)NC(C(=O)N(C)Cc1cccs1)C(C)C (stereo not given) | 4.166 | 
CCNC(=O)N1CCC(NC(=O)c2ccc(C)o2)CC1 | -1.852 | 
CC(=O)Nc1nc(-c2ccccc2)c[nH]1 |  | -10.01
Cc1noc(C)c1COC1CCNC1 (stereo not given) | 7.368 | 
CN(C)CCNCCC(c1ccccc1)C1CCOC(C)(C)C1.O=C(O)C(=O)O (stereo not given) |  | -5.061
Cc1cc(C(=O)NCc2cccn2C)nn1C |  | 1.66
NC(=O)C1(CNCc2cccc(F)c2)CCOCC1 | -0.9049 | 
CCN1CCN(S(=O)(=O)c2cnc(NC(C)=O)s2)CC1 |  | -3.243
Cc1nnc(NCc2cccc(OCC3CCCO3)c2)c(C#N)c1C (stereo not given) |  | 91.1
